For 13 compounds, Potency, activation and viability results are on record in PubChem BioAssay (NCATS).

Several values for one entry are separate records, joined by “and”; a condition that tells them apart may be missing. Identical values can stand only once. Results filed as inconclusive are left out. A number with no mark means an inactive call. Activity calls are given as the source filed them. Calls come from the whole dose curve; as a rule, active = well fitted curve in the direction sought with a large enough effect; inconclusive = small, poorly fitted or top-dose-only effect, or another doubt; inactive = no such curve, though single readings can be large; an effect the other way counts as inactive or inconclusive.

The target of assay [1] is Cellular tumor antigen p53 (Homo sapiens) (UniProt P04637). As to the kind of experiment: Primary qHTS for small molecule compounds that upregulate eGFP-tagged delta133p53alpha (in N-terminal) cells. (AID 2060322).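 For activation: 0% = DMSO vehicle and 100% = reference activator.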 Note: nearly all actives have a fitted effect of over 75% in size. Note: potency is the fitted concentration of half-maximal effect. The following applies: NCI-H358 eGFP-delta133p53alpha fluorescence, 24 h; activation: stronger effect = higher value. In short, it runs like this: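 NCI-H358 cells pre-induced 24 h with 10 ng/ml doxycycline to express N-terminal eGFP-delta133p53alpha, then dosed 24 h at 37C without doxycycline; fixed, Hoechst-stained, GFP intensity by laser scanning cytometry, normalized to DMSO (0%) and 57.5 uM 5-azacytidine (100%).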
In general terms: In qHTS, concentration-response curves come from the screen itself.

Assay [2] deals with Aldehyde dehydrogenase, mitochondrial (Homo sapiens) (UniProt P05091). As to the kind of experiment: qHTS for Inhibitors of the Aldehyde Dehydrogenase Family (ALDH2) Primary screen (AID 2061308).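 Note: plate controls were vehicle for no effect and reference inhibitor for full effect; nearly all actives have a fitted effect of over 55% in size.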 The note with it: ALDH2 enzyme inhibition qHTS, 1536-well; series mostly up to 56 µM.
For assay [3], the target named is Retinaldehyde dehydrogenase 3 (Homo sapiens) (UniProt P47895). As to the kind of experiment: qHTS for Inhibitors of the Aldehyde Dehydrogenase Family (ALDH1A3) Primary screen (AID 2061315).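 Note: plate controls were DMSO vehicle for no effect and reference inhibitor for full effect.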 The note with it: ALDH inhibition qHTS; series mostly up to 56 µM.
Assay [4] is described as follows: BET inhibitor-based combinations targeting novel dependencies in MECOM-rearranged (r) AML: SET-2 cell line (AID 2202231).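 For viability: plate controls were DMSO treated cells for no effect and wells without cells for full effect.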 Note: nearly all actives have a fitted effect of over 35% in size. Note: potency is the fitted concentration of half-maximal effect. The following applies: SET-2 AML cells viability, CellTiter-Glo luminescence, 48 h; viability: stronger effect = lower value, concentration not given here. Summed up:
(§1)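 Cells were plated at 500 per well and exposed to an 11-point dose series of each drug for 48 hr. Viability was measured by CellTiter-Glo luminescence, normalized to DMSO and empty-well controls, and summarized as AUC and per-cell-line Z-AUC.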
For orientation: Cellular ATP, detected with luciferase, serves as a proxy for viable cell number.

A short description of assay [5]: BET inhibitor-based combinations targeting novel dependencies in MECOM-rearranged (r) AML: OCI-AML3 cell line (AID 2202232). Note: nearly all actives have a fitted effect of over 35% in size. Note: potency is the fitted concentration of half-maximal effect. The note with it: CellTiter-Glo luminescence, 48 h; Potency: OCI-AML3 viability; series mostly up to 46 µM. In short, it runs like this:
as §1

The nature of assay [6]: BET inhibitor-based combinations targeting novel dependencies in MECOM-rearranged (r) AML: MV-4-11 cell line (AID 2202233). Note: nearly all actives have a fitted effect of over 45% in size. Note: potency is the fitted concentration of half-maximal effect. The following applies: MV-4-11 AML viability, CellTiter-Glo luminescence, 48 h; series mostly up to 46 µM. Summed up: (§2)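 Activity is given as area under the curve and as Z-AUC, mean-centred within each cell line. It comes from 11-point dose curves normalized to DMSO and empty wells. CellTiter-Glo luminescence was read after 48 hr drug exposure of 500 cells/well.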

Assay [7] can be described thus: BET inhibitor-based combinations targeting novel dependencies in MECOM-rearranged (r) AML: HNT-34 cell line (AID 2202234). Note: nearly all actives have a fitted effect of over 35% in size. Note: potency is the fitted concentration of half-maximal effect. The following applies: HNT-34 AML viability, CellTiter-Glo luminescence, 48 h; series mostly up to 46 µM. Summed up:
as §2

Assay [8] can be described thus: BET inhibitor-based combinations targeting novel dependencies in MECOM-rearranged (r) AML: UCSD-AML1 cell line (AID 2202235). Note: nearly all actives have a fitted effect of over 40% in size. Note: potency is the fitted concentration of half-maximal effect. The following applies: UCSD-AML1 AML cells viability, CellTiter-Glo, 48 h; series mostly up to 46 µM. Summed up:
as §2

The nature of assay [9]: BET inhibitor-based combinations targeting novel dependencies in MECOM-rearranged (r) AML: AML-191 cell line (AID 2202236; note: nearly all actives have a fitted effect of over 35% in size; note: potency is the fitted concentration of half-maximal effect). The note with it: AML-191 viability, CellTiter-Glo luminescence, 48 h; series mostly up to 46 µM. In short, it runs like this: as §1
The nature of assay [10]: BET inhibitor-based combinations targeting novel dependencies in MECOM-rearranged (r) AML: AML-194 cell line (AID 2202237; note: nearly all actives have a fitted effect of over 40% in size; note: potency is the fitted concentration of half-maximal effect). The following applies: AML-194 (MECOM-r AML) viability, CellTiter-Glo, 48 h; series mostly up to 46 µM. In short, it runs like this:
as §1

Sequence of Cellular tumor antigen p53 (Homo sapiens) (P04637 whole entry, looked up): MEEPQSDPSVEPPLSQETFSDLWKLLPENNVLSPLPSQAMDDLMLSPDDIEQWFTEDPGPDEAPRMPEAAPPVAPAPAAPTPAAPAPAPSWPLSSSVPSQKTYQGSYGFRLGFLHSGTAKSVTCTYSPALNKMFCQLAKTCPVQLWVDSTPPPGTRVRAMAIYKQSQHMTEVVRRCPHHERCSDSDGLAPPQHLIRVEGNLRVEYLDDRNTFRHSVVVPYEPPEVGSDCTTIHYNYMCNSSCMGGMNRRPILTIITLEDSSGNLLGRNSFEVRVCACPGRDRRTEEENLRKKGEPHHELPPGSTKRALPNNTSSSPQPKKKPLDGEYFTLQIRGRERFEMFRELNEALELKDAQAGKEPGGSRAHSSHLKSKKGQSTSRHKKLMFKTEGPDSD

`CCNC(=O)C#Cc1ccc2c(C(=Nc3ccc(CN(C)C)cc3)c3ccccc3)c(O)[nH]c2c1`: the Potency is 13.1 µM (active) in assay [1]; 12.9 µM (active) in assay [4]; 0.144 µM (active) in assay [5]; 0.0645 µM (active) in [6]; 0.091 µM (active) in assay [7]; 0.574 µM (active) in assay [8]. For the same compound, the Potency in assay [9] is 0.204 µM (active); in [10], 0.162 µM (active). Moreover, the Potency entry in assay [2] and in [3] was “inactive” throughout.

Regarding `Cc1cc(O)c(-c2ccc([C@@H](C)CN(C)C)cc2)c2c1[nH]c(=O)c1sccc12`, the Potency in [1] was 0.301 µM (active); in assay [4], 0.148 µM (active); in assay [5] it was 0.132 µM (active); in assay [6] it was 0.0833 µM (active); in assay [7], 0.148 µM (active); in assay [8], 0.0934 µM (active). In addition, the Potency is 0.118 µM (active) in assay [9] and 0.417 µM (active) in assay [10]. The Potency entry in [2] and in assay [3] was “inactive” each time.

As for `Cc1[nH]nc(C(F)(F)F)c1Cc1sc2c(c1C(=O)N1C[C@](C)(O)CO1)c(=O)n(C)c(=O)n2C(C)C`, in [1], the activation was -10.3%. The Potency entry in [2], in [3], in assay [5], in [6], in assay [7] and in assay [8] was “inactive” throughout. Besides, the Potency entry in assay [9] and in assay [10] was “inactive” throughout. Besides, in [4], the viability is 110%.

On to `CNc1nc(C)nc(N[C@H]2CCC[C@@H](C(=O)NCc3ccc(C#N)cc3C(F)(F)F)C2)n1`, for which the activation in [1] was 10%. Besides, the Potency result in assay [2], in assay [3], in assay [5], in assay [7], in assay [8] and in [9] was “inactive” in each case. The Potency result in [10] was “inactive”. Moreover, in assay [4], the viability is 108%. Besides, the Potency in assay [6] is 16.6 µM (active).

In the case of `CNC(=O)c1cc(Oc2ccc(NC(=O)Nc3ccc(Cl)c(C(F)(F)F)c3)cc2)ccn1`, in assay [1], the activation is 4.11%. Besides, the Potency entry in [2] and in assay [3] was “inactive” in each case. In addition, the Potency in assay [4] was 26.3 µM (active); in [5], 9.34 µM (active); in [6], 0.0132 µM (active); in assay [7], 10.5 µM (active); in assay [8] it was 18.6 µM (active); in [9], 14.8 µM (active). Also, the Potency in assay [10] is 16.6 µM (active).

With `COc1cc2ncnc(Nc3ccc(F)c(Cl)c3)c2cc1NC(=O)/C=C/CN1CCCCC1`, the Potency is 9.53 µM (active) in assay [1]; 8.33 µM (active) in [4]; 5.9 µM (active) in assay [5]; 2.95 µM (active) in assay [6]; 3.72 µM (active) in assay [7]; 8.33 µM (active) in [8]. For the same compound, the values for the Potency in [9] and in assay [10] were 7.42 µM (active) and 8.33 µM (active), respectively. In addition, the Potency result in assay [2] and in assay [3] was “inactive” each time.

On to `CCc1ccc(C(=O)Nc2cc(CN3CCN(C)CC3)cc(C(F)(F)F)c2)cc1C#Cc1cnc2ccnn2c1`, for which the Potency in [1] is 19 µM (active); in [4], 14.8 µM (active); in assay [5] it was 10.5 µM (active); in assay [6] it was 7.42 µM (active); in [7], 1.86 µM (active); in [8], 9.34 µM (active). The Potency in assay [9] and in assay [10] was 5.9 µM (active) throughout. The Potency entry in assay [2] and in assay [3] was “inactive” each time.

For `CN1CCN(c2ccc(C(=O)Nc3n[nH]c4ccc(Cc5cc(F)cc(F)c5)cc34)c(NC3CCOCC3)c2)CC1`, the Potency in assay [1] is 30.1 µM (active) and 216 nM (active); in [4] it was 16.6 µM (active); in assay [5], 11.8 µM (active); in assay [6], 0.468 µM (active); in assay [7] it was 5.9 µM (active); in assay [8], 3.32 µM (active). The figures for the Potency in assay [9] and in assay [10] were 5.25 µM (active) and 1.48 µM (active), respectively. For the same compound, the Potency entry in assay [2] and in assay [3] was “inactive” each time.

As to `CS(=O)(=O)N1CCC(NC(=O)c2[nH]ncc2NC(=O)c2c(Cl)cccc2Cl)CC1`, the Potency in [1] was 3.01 µM (active); in assay [4] it was 2.35 µM (active); in assay [5] it was 1.48 µM (active); in assay [6], 0.59 µM (active); in [7], 2.09 µM (active); in [8], 1.48 µM (active). Moreover, the values for the Potency in assay [9] and in assay [10] were 1.18 µM (active) and 1.86 µM (active), respectively. Also, the Potency entry in [2] and in assay [3] was “inactive” throughout.

Take `CC(=O)Nc1nc(C)c(-c2ccc(Cl)c(S(=O)(=O)NCCO)c2)s1`: the activation in assay [1] was 12.7% and -14.3%. Also, the Potency result in assay [2] and in assay [3] was “inactive” in each case. For the same compound, the Potency was 14.8 µM (active) in assay [4]; 8.33 µM (active) in [5]; 3.72 µM (active) in assay [6]; 5.25 µM (active) in [7]; 3.72 µM (active) in assay [8]; 5.25 µM (active) in [9]. Besides, the Potency in assay [10] is 4.17 µM (active).

With `CC1=C(CO)C(=O)O[C@@H]([C@@H](C)[C@H]2CC[C@H]3[C@@H]4C[C@H]5O[C@]56[C@@H](O)C=CC(=O)[C@]6(C)[C@H]4CC[C@]23C)C1`, the Potency is 1.47 µM (active) in assay [1]; 0.59 µM (active) in assay [4]; 0.742 µM (active) in assay [5]; 0.662 µM (active) in [6]; 0.118 µM (active) in assay [7]; 0.417 µM (active) in assay [8]. For the same compound, the Potency in [9] and in assay [10] was 0.372 µM (active) in each case. The Potency result in [2] and in [3] was “inactive” each time.

Take `Cc1cnc(Nc2ccc(OCCN3CCCC3)cc2)nc1Nc1cccc(S(=O)(=O)NC(C)(C)C)c1`: the activation in [1] was 27.2% and -7.14% and 27.9%. For the same compound, the Potency entry in [2] and in assay [3] was “inactive” in each case. In addition, the Potency in assay [4] is 4.68 µM (active); in [5], 2.63 µM (active); in [6] it was 0.742 µM (active); in assay [7] it was 1.66 µM (active); in assay [8], 2.35 µM (active); in assay [9] it was 3.32 µM (active). Further, the Potency in [10] was 5.25 µM (active).

For the compound `C=CC(=O)Nc1cccc(Oc2nc(Nc3ccc(N4CCN(C)CC4)cc3)ncc2Cl)c1`, the Potency was 9.68 µM (active) and 13.5 µM (active) in assay [1]; 14.8 µM (active) in assay [4]; 7.42 µM (active) in [5]; 1.86 µM (active) in [6]; 2.35 µM (active) in [7]; 4.17 µM (active) in [8]. Further, the Potency is 5.9 µM (active) in assay [9] and 5.25 µM (active) in [10]. In addition, the Potency entry in [2] and in [3] was “inactive” each time.

As usually defined, the viability is a read-out of living cells in per cent, often relative to untreated cells.
